PubChem BioAssay (NCI)
This is part of a sample that, as a whole, favours compounds with a hit. Of some 83,000 tested, about 20% had one in any assay.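 Percent growth is the endpoint: 0 to 100 indicates growth inhibition (40 means 60% inhibition), 0 means no net growth, and negative values indicate cell death.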 Values without a mark were called inactive. The source made the active and inactive calls. How the source made its calls: active means growth percent below 10; inactive means the rest.

How the values were obtained:
Experiment in all cases: NCI-60 one-dose screen, 48 h (100 = growth as untreated, 0 = no growth, -100 = all killed)
Settings in all cases: 10 µM unless noted
[1] = system: HCT-15 colon
[2] = system: HT29 colon
[3] = system: SNB-75 CNS
[4] = system: SNB-19 CNS
[5] = system: U251 CNS
[6] = system: PC-3 prostate
[7] = system: SK-MEL-5 melanoma
[8] = system: UACC-62 melanoma
[9] = system: LOX IMVI melanoma
[10] = system: SK-MEL-28 melanoma

SMILES	growth [1]	growth [2]	growth [3]	growth [4]	growth [5]	growth [6]	growth [7]	growth [8]	growth [9]	growth [10]
O=C(C1=Cc2cc3ccccc3n2Cc2cnnn21)c1ccc(F)cc1	95.8%	112%	86.2%	94.1%	98.2%	92.3%	96%	90.9%	98.8%	105%
Cc1cc(N2CCN(CC(=O)Nc3ccc4c(ccn4Cc4ccccc4)c3)CC2)nc(N2CCOCC2)n1	65.1%	67.3%	88.7%	84.3%	70.8%	57%	83.1%	67.7%	88.2%	91.4%
C=C1SC(=Nc2ccccc2Cl)N(C(=O)c2sc3ccccc3c2Cl)C1(C)C	81.4%	61.6%	42.6%	42.9%	49.2%	30.7%	66.7%	60%	77.3%	113%
COC(=O)/C=C1/SC(=NCc2ccccc2)N(CCc2c[nH]c3ccccc23)C1=O	58.5%	68.1%	104%	87.2%	78.5%	72.9%	87.6%	71.7%	70.6%	86.5%
C=C(c1ccc(C(=O)O)c(F)c1)c1cc2c(cc1C)C(C)(C)CCC2(C)C	80.9%	97.9%	74.3%	86.8%	75.4%	72.5%	74%	83.5%	93.9%	89.9%
CC(=O)c1c(Nc2cccc(F)c2)[nH]c2c(Cl)cc(Cl)c(Cl)c2c1=O	8.24% (active)	4.86% (active)	-9.54% (active)	16.6%	3.22% (active)	10.3%	-68.7% (active)	-18.7% (active)	9.99% (active)	5.27% (active)
CCN(CC)CCN1C(=O)c2c(c3c4ccccc4[nH]c3c3ccc4ccccc4c23)C1=O	-74.4% (active)	-45.5% (active)	76.1%	84.9%	-89.3% (active)	-74.6% (active)	-23% (active)	76.8%	-88.3% (active)	0.268% (active)
Cn1cc(-c2nonc2-c2c[nH]c3ccccc23)c2cc(Br)ccc21	18.5%	8.18% (active)	46.3%	49.7%	29.8%	41.7%	48%	34.2%	19%	60.8%
O=C1OCC2=C1C(c1ccccc1)c1cc3c(cc1N2CCO)OCCO3 (stereo not given)	7.18% (active)	-35.9% (active)	-11.2% (active)	12.8%	7.86% (active)	17.3%	4.37% (active)	14.5%	34.6%	32.6%
C#Cc1cccc(Nc2ncnc3cc(NC(=O)CCl)ccc23)c1	-67.7% (active)	-65.5% (active)	-97.2% (active)	-70.8% (active)	-88.1% (active)	-64.9% (active)	-93.9% (active)	-68.6% (active)	-62.7% (active)	-45.1% (active)
CCN1C(=O)N(c2ccccc2)C2NC(=S)N(/N=C/C=C/c3ccccc3OC)C21 (stereo not given)	8.49% (active)	7.61% (active)	25.2%	32.7%	15.6%	29.3%	-14.1% (active)	32.6%	15.4%	57.7%
O=S(=O)(Nc1cc(F)cc(F)c1)c1ccc(-c2cnc(C3CC3)o2)cc1	20%	4.44% (active)	-3.36% (active)	30%	33%	48.1%	29.4%	33.7%	36.3%	60.8%
O=C(/C=C/c1cn(-c2ccccc2)nc1-c1ccccc1)CCC(=O)NO	110%	104%	95.6%	112%	106%	108%	105%	103%	99.4%	130%
CCOC(=O)NCCCC(=O)NCCc1ccccc1	118%	110%	109%	108%	99.6%	99.5%	99.8%	107%	94.2%	114%
CC(C)NS(=O)(=O)/N=C1\NC(=O)NC1=C(Cl)Cl	86.3%	99%	104%	94.3%	90.6%	94.5%	92.8%	84.5%	94.8%	108%
O=C(N/N=C/c1ccc(Cl)cc1)c1ccc(NC(=O)c2ccccn2)cc1	62.8%	71.8%	-16% (active)	64.9%	18.3%	79.8%	39.7%	62%	54%	52.1%
COc1ccc(/C=N/NC(=O)Cn2c(-c3ccc(S(C)(=O)=O)cc3)nc3ccccc32)cc1	98.8%	103%	101%	100%	106%	93.2%	96.7%	90.8%	114%	102%
COc1cc2c3c(c4c5ccccc5[nH]c4c2c(OC)c1OC)C(=O)N(CCN1CCCCC1)C3=O	-87.2% (active)	-39.6% (active)	63.5%	30.1%	-60.3% (active)	31.3%	31.7%	48.4%	-92% (active)	52.2%
Cc1ccc(Cc2cnc(NC(=O)/C=C/c3ccc(C)o3)s2)cc1	19.9%	11.4%	26.7%	56.4%	41.9%	33.3%	23.8%	31.9%	49.5%	65.5%
N=C(N)c1ccc(OCCSCCOc2ccc(C(=N)N)cc2)cc1	85.1%	85.4%	71.2%	56.7%	48%	90.6%	41.4%	67.4%	90.5%	92.2%
Clc1ccc(-c2cc(-c3ccccc3)nc(N3CCN(CCCNc4ccnc5cc(Cl)ccc45)CC3)n2)cc1	-25.5% (active)	-1.6% (active)	-23.9% (active)	49%	-52.9% (active)	43.1%	33.2%	51%	-95.5% (active)	-37.5% (active)
COc1ccc(-c2cc(C(=O)N3N=C(c4ccc(N)cc4)CC3c3ccc(Cl)cc3)c3cc(OC)ccc3n2)cc1 (stereo not given)	22.4%	45.1%	87.3%	92.6%	74.9%	22.9%	88%	49%	39%	48%
COc1cc([C@@H](CCO)C[C@H](C)c2ccc3ccccc3c2)cc(OC)c1OC	26.3%	11.2%	-10% (active)	37.8%	27.8%	29.7%	28%	39.2%	39.2%	61.8%
O=C(Nc1ncc(Cc2ccccc2)s1)c1sc2ccccc2c1Cl	26.5%	12.3%	-1.11% (active)	52.6%	21.4%	27%	3.74% (active)	12.1%	46.9%	59.4%
O=C(/C=C/C12c3ccccc3C(c3ccccc31)C1C(=O)NC(=O)C12)c1ccc(Cl)cc1Cl (stereo not given)	11%	1.07% (active)	25.1%	27%	7.87% (active)	15.6%	36.8%	12.5%	-25.6% (active)	4.9% (active)
Ic1ccc(Nc2nc3nonc3nc2Nc2ccc(I)cc2)cc1	-11.5% (active)	0.391% (active)	24.7%	22.4%	6.94% (active)	4.36% (active)	-81.2% (active)	-28.2% (active)	-3.56% (active)	12.2%
Cn1c(=O)c2[nH]c(SC/C(=N/O)c3ccc(Br)cc3)nc2n(C)c1=O	76.4%	70%	-27.2% (active)	38.6%	1.08% (active)	49.3%	33.4%	-14.2% (active)	36.9%	45.6%
